# Source: PubChem BioAssay
# Only a sample is shown.
# aSyn 5UTR act: Activators working through SNCA 5'UTR binding (MLPCN) | alpha-synuclein 5'UTR reporter, activators screen | activity score, % (tested at 7.5 µM), hits read low | 7.1% of 300,000 active; in the data active means activity score below about -60%
# Numbers without * were called inactive.
SMILES,aSyn 5UTR act
COc1ccc(Cl)cc1NC(=O)c1cnc2sccn2c1=O,-106.2*
Cc1cc(C(=O)Nc2ccccc2)oc1C,-112.4*
S=C(Nc1ccc(Cl)cc1)c1nc2ccccc2s1,-126.7*
CCS(=O)(=O)N1Cc2ccccc2CC1C(=O)Nc1nccs1 (configuration not stated),-166.5*
O=C(NCc1cccs1)c1csc2ccccc12,-61.7*
O=C(Nc1ccccn1)c1ccc2c(c1)S(=O)(=O)c1ccccc1C2=O,-89.8*
Cc1occc1C(=O)Nc1sc2c(c1C(N)=O)CCCCC2,-175.6*
COc1cc(CN2CCCCC2)ccc1OCc1ccccc1,-65.5*
O=C(CCc1ccccc1)Nc1cccnc1,-63.1*
COc1ccc(NC(=O)Nc2nnc(-c3ccncc3)s2)cc1,-100.4*
COc1cc2c(cc1OC)C(C)N(C(=O)c1cc(Cl)nc(Cl)c1)CC2 (configuration not stated),-105.1*
COc1cc(C(=O)Nc2ccc(N(C)C)cc2)c([N+](=O)[O-])cc1OC,-75.1*
COc1ccc(C(=O)COC(=O)c2ccc(N(C)C)cc2)cc1,-64.0*
CCCCC(=O)Nc1cccc(-c2cn3ccccc3n2)c1,-77.9*
O=C(Nc1ccc(N2CCOCC2)c(F)c1)c1cccs1,-123.4*
CS(=O)(=O)N1N=C(c2ccc3nccnc3c2)CC1c1ccccc1 (configuration not stated),-79.1*
Cc1ccc(C(=O)NCCCc2ccccc2)c(Cl)c1,-100.2*
CC(C)(C)c1ccc(/C=C/C(=O)N2CCOCC2)cc1,-146.9*
O=C(CCc1ccccc1)NC(c1cccs1)c1cc(Cl)c2cccnc2c1O (configuration not stated),88.2
CCCC(C)NC(=O)c1cccc(Oc2ccccc2)c1 (configuration not stated),-64.5*
Cn1ccc(NC(=O)Nc2ccc(Cl)cc2Cl)n1,-112.5*
Cn1c2ccccc2c(=O)c2ccc(C#Cc3ccccn3)cc21,-137.2*
N/C(=N\OC(=O)CCCc1ccccc1)c1ccccc1Cl,-98.1*
CCC(C)NC(=S)Nc1ccc2nc(N3CCN(CC)CC3)cc(C)c2c1 (configuration not stated),-94.7*
O=C(Nc1ccc(-c2cn3ccsc3n2)cc1)C1CC1,-159.2*
SMILES,aSyn 5UTR act
COc1cc(/C=N/Nc2ccccc2[N+](=O)[O-])ccc1OC(=O)c1ccccc1F,-99.9*
CC(=O)Nc1nc(NC(=O)/C=C/c2ccccc2)n(-c2ccccc2)n1,78.9
Cn1cccc1C(=O)C(=O)Nc1cc(Cl)cc(Cl)c1,-155.4*
COc1cccc(C(=O)Nc2ccc(NC(C)=O)cn2)c1,-129.2*
Oc1[nH]c2c(Cl)cc(Cl)cc2c1N=NC(=S)NCC1CCCO1 (configuration not stated),79.3
O=C(Cn1ncc(N2CCOCC2)c(Cl)c1=O)c1ccc(Cl)cc1,-105.3*
CCc1ccc(Nc2n[n+](-c3ccccc3)c(-c3ccc(OCc4ccccc4)cc3)s2)cc1,-61.8*
O=[N+]([O-])c1cc([N+](=O)[O-])c2cc3ccccc3nc2c1,-176.0*
CC(=O)c1c(C)oc2ccc(N(C(C)=O)S(=O)(=O)c3ccc(Cl)c([N+](=O)[O-])c3)cc12,111.5
CCOC(=O)N1CCN(C(=O)c2ccc3oc(CCCc4ccccc4)nc3c2)CC1,-149.8*
COc1ccc(NC(=O)CCC(=O)Nc2ccc3nc(N4CCOCC4)cc(C)c3c2)c(OC)c1,-93.8*
C/C(=N/Nc1ccccc1C(=O)O)c1cccs1,-88.7*
CC1(C)Cc2nc3sc4c(SCC(=O)NCc5ccccc5)ncnc4c3cc2CO1,64.0
CC1(C)CN=c2s/c(=C\c3ccc(Cl)cc3)c(=O)n2C1,-111.3*
Nc1nnc(-c2ccc(Cl)cc2Cl)s1,-108.4*
CC1Cc2cc(/C=C3/SC(=S)N(C)C3=O)ccc2O1 (configuration not stated),-86.0*
O=[N+]([O-])c1ccc(Sc2n[nH]c(-c3ccccc3)n2)nc1,-73.0*
Cc1ccc(-c2csc(C(C#N)=C3CCCC3)n2)cc1,-236.3*
O=C(CCOc1ccccc1F)N1CCN(c2ccccc2O)CC1,-75.0*
COC(=O)/C=C/COc1ccccc1[N+](=O)[O-],-62.8*
CCOC(=O)C1(Cc2ccccc2Cl)CCN(C(=O)CCn2ccnc2C)CC1,-80.6*
O=C(C(Cl)c1ccccc1)N1CCOCC1 (configuration not stated),-64.8*
Cc1ccc(NC(=O)NCC(c2ccccc2)N(C)C)cc1 (configuration not stated),-107.1*
CN1CCN(c2ccc(-c3ccnn3C(=O)Nc3ccccc3)cc2)CC1,-71.8*
Cc1ccc(-n2nnc(-c3nccs3)n2)cc1,95.4
SMILES,aSyn 5UTR act
O=C(NC1CCCCCCC1)c1ccc(F)cc1,-197.0*
COc1ccccc1NC(=O)Nc1ccc(C(=O)N2CCCCC2)cc1,-98.6*
O=C(N/N=C1\CCCc2ccccc21)c1ccc([N+](=O)[O-])cc1,-82.4*
O=C(Nc1cccc(Cl)c1)Nc1ccccc1C(=O)O,-119.7*
O=C(NCCc1cccs1)C1CC(c2ccc([N+](=O)[O-])cc2)=NO1 (configuration not stated),-157.0*
O=C(O)C1CC(=O)N(c2ccc(OCc3ccccc3)cc2)C1 (configuration not stated),-66.0*
CNC(C)C#Cc1ccc2oc3cccc(OC)c3c(=O)c2c1 (configuration not stated),-128.3*
O=C(NN=C1C2CC3CC(C2)CC1C3)c1cccs1,-86.8*
CCOc1ccc(NC(=O)Cn2ncc3ccccc32)cc1,-129.3*
COc1ccc2c(c1)S/C(=C\C(=O)c1ccncc1)N2C,-165.2*
CC1CCC(=O)N(CCOc2ccccc2)CC1 (configuration not stated),-80.1*
Clc1ccc(-n2ncc3c(N4CCCC4)ncnc32)cc1,92.3
Cc1ccc(/C=C/C(=O)c2ccccc2O)cc1,-121.2*
Cc1cccc(N=C2NN=C(c3ccccc3F)CS2)c1C,-101.7*
O=C(CSCc1ccccc1)Nc1ccc2c(c1)OCO2,-154.0*
COc1cc(NC(=O)CCc2ccccc2)nc(OC)n1,-71.0*
Nc1sccc1C(=O)c1ccc(Cl)cc1,-119.5*
COc1ccc(OC)c(-c2cc(C(=O)Nc3c(C)nn(Cc4ccccc4C)c3C)no2)c1,60.3
CN(C)c1ccc(N/C=C/C(=O)c2ccc(F)cc2)cc1,-120.0*
CC(=O)c1ccc(NC(=O)CSc2nccn2CCc2ccccc2)cc1,-128.2*
CCCOC(c1ccccc1)(c1ccc(C(F)(F)F)cc1)C(Oc1nc(C)cc(C)n1)C(=O)O (configuration not stated),61.3
O=C(Nc1ccc2c(c1)OCO2)Oc1ccccc1,-105.7*
Cc1ccc(C(=O)Nc2ccccc2C(N)=O)o1,-78.1*
O=C1/C(=C/C=C/c2ccco2)SC(=S)N1c1ccc(O)cc1,-78.2*
COc1ccccc1C(=O)Nc1ccc2c3c(cccc13)CC2,-117.6*
SMILES,aSyn 5UTR act
O=C1CSc2ccc(C(=O)NCCC3=CCCCC3)cc2N1,-103.6*
O=c1cc(COc2ccc(Cl)c(Cl)c2)nc2sccn12,-82.9*
Nc1cc2nc[nH]c2cc1N,-100.1*
CN(Cc1c(F)cccc1Cl)C(=O)CNC(=O)c1sc2ccccc2c1Cl,-66.4*
Cc1ccc(C(=O)/C=C/c2ccccc2[N+](=O)[O-])cc1,-173.0*
O=C(COC(=O)[C@@H]1CCCN1S(=O)(=O)c1ccc(Cl)cc1)NCC(F)(F)F,31.3
CCCC(=O)Nc1nc2c(s1)COc1ccccc1-2,-134.3*
COc1ccccc1C(=O)COC(=O)c1ccccc1O,-104.3*
COc1ccccc1Nc1nc(-c2sc(NC(=O)c3cccc(Cl)c3)nc2C)cs1,-85.5*
O=C1c2ccccc2C(O)N1c1ccc(Cl)cc1 (configuration not stated),-67.2*
CCc1ccc(C(=O)Nc2cc3c(cc2Cl)OCCCO3)cc1,-172.2*
CC1CCN(Cc2c(C(=O)N/N=C/c3cc(Cl)ccc3O)nnn2-c2nonc2N)CC1,62.1
